From PubChem
A selection: hits, their analogues and other compounds. The true share with any hit is near 3.7%.
RGS4 inhibitor – blocks human RGS4-accelerated GTP hydrolysis; Transcreener GDP fluorescence polarization, RGS4-accelerated GTP hydrolysis; Potency, µM (highest dose often 114 µM), without a hit: top-dose activity change, negative = inhibition, usual class: inhibitors; 390,000 tested, 0.039% active; further: potency means the concentration at half of the fitted maximal effect; on the % scale 0 is the no-effect control and ±100 the full control effect; nearly all actives have a fitted effect of over 75% in size
Target sequence (P49798 whole entry, looked up): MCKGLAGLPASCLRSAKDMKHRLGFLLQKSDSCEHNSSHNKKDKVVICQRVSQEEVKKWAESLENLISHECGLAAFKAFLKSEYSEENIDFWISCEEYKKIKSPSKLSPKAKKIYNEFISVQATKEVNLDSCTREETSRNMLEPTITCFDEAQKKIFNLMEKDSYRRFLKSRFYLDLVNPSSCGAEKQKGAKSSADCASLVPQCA
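MLSMR compounds (23 nl, pin-transferred) preincubated 10 min at room temperature with a 500nM (2x) first reagent, then RGS4 at 900nM (2x) plus Transcreener GDP mix added; fluorescence polarization (620/688 nm) read before and after 90 min at 30 °C.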
D3 antag – antagonists of human D3 dopamine receptor | D3R cells, DiscoveRx beta-arrestin luminescence, antagonist mode; active compounds read low | max response, negative = inhibition, % | 360,000 tested, 2.5% active | AID 652054; in the data active means max response below about -50%; inconclusive means no clear call, values can overlap the other calls; further: on the % scale 0 is the no-effect control and ±100 the full control effect
Target sequence (P35462 whole entry, looked up): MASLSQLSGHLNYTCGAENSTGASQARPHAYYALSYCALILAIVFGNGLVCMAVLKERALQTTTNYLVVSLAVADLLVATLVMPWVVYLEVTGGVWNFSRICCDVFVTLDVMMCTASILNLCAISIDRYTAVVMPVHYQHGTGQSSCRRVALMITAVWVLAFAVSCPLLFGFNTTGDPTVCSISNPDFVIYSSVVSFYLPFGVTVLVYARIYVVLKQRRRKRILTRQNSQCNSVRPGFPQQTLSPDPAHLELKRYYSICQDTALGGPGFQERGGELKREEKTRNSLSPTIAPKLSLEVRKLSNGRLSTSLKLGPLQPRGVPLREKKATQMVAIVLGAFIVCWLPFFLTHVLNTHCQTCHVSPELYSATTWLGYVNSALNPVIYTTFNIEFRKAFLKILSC
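Cells plated overnight at 1500 cells/well, then exposed to library compounds with dopamine controls for 90 minutes at 37 degrees C. DiscoveRx reagent added for 30–60 minutes at room temperature; luminescence read, quantitative HTS format.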
B2AR arrestin – agonists driving beta-arrestin recruitment to human beta2-adrenergic receptor. beta-arrestin recruitment to beta2AR, cell-based reporter. Potency, µM (highest dose often 46.1 µM), for the others: top-dose activation, usual class: activators. 330,000 tested, 0.02% active. AID 492947;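 further: potency means the concentration at half of the fitted maximal effect; 0% = DMSO controls and full agonism = EC100 isoproterenol or metaproterenol; nearly all actives have a fitted effect of over 65% in size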
PTHR1 ag – agonists of human PTHR1 parathyroid hormone receptor; HEK293 GP2 PTHR1 cells, GloSensor cAMP luminescence, 1 h; 410,000 tested, 0.075% active; Q03431; AID 743266; Potency, µM (series often up to 115 µM), for the others: at the highest dose activation, hits mostly activators; further: potency means the concentration at half of the fitted maximal effect; nearly all actives have a fitted effect of over 55% in size
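HEK-293-derived GP2 cells expressing PTHR1 and a GloSensor cAMP reporter, 3,000/well, plated overnight, given luciferin plus IBMX (each 0.5 mM as added) for 1 h at 37 °C, then compound for 1 h at 37 °C. Luminescence was read after 15 min at room temperature.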
BRCA1 expr up – activators of BRCA1 expression. MCF7-BRCA1-FFLuc reporter, luminescence, 48 h; response scale: scaled: vehicle 0%, 10 µM genistein 100%. Potency, µM (series often up to 46.1 µM), without a hit: at the top dose activation, usual class: activators. 380,000 tested, 1.1% active. AID 624202; further: potency means the concentration at half of the fitted maximal effect; nearly all actives have a fitted effect of over 80% in size
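First, MCF7-BRCA1-FFLuc cells (2000/well) attach for 2 h; next, compounds are pin-added and incubated 48 h at 37 °C; finally, luciferase reagent is added and luminescence read after 15 min.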
D3 ag – activates the human D3 dopamine receptor | D3R DiscoveRx beta-arrestin cells, luminescence, 90 min | max activation, % | 410,000 tested, 0.58% active; in the data active means max activation above about 30%; further: 0% is about no effect
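Agonist-mode cell screen: cells plated at 1500/well and incubated overnight at 37 °C, then exposed to library compounds for 90 min at 37 °C. Detection reagent was added for 30–60 min at room temperature, and luminescence was read.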
An asterisk follows results filed as active; [ ] = another dose, or the depositor's remark. Unless noted, the call rests on the fitted dose curve; in most records, active means well fitted curve in the direction sought with a large enough effect; inconclusive means small, poorly fitted or top-dose-only effect, or another doubt; inactive means no such curve, though single readings can be large; an effect the other way counts as inactive or inconclusive.

How did Clc1ccc2c(c1)C1CC2CCN1Cc1ccccc1 (stereo not given) do in these assays?
RGS4 inhibitor: -27.7%; D3 antag: inconclusive; PTHR1 ag: 19.8%; BRCA1 expr up: 12.8%; D3 ag: -50.8

Results for COc1ccc(CCNc2oc(Cc3cccc4ccccc34)nc2C#N)cc1OC ?
RGS4 inhibitor: -25.9%; D3 antag: -60.1*; B2AR arrestin: -0.1%; PTHR1 ag: -11.9%[57.5 µM]; BRCA1 expr up: -65.9%; D3 ag: 4.6

What do the screens show for `COc1cccc(NC(=O)N(CCCN2CCOCC2)C(C)c2cc3ccccc3o2)c1` (stereo not given)?
RGS4 inhibitor: -19.5%; D3 antag: -69.8*; B2AR arrestin: -0.2%; PTHR1 ag: inactive; BRCA1 expr up: 1.1%; D3 ag: -52.3

How did c1ccc(CSCc2cn3ccccc3n2)cc1 do in these assays?
RGS4 inhibitor: -9.5%; D3 antag: 14.7; B2AR arrestin: 0.1%; PTHR1 ag: -26.2%; BRCA1 expr up: 2.82µM*; D3 ag: 3.4

Results for O=[N+]([O-])c1ccccc1N/N=C/c1c[nH]c2ccccc12 ?
RGS4 inhibitor: -16.6%; D3 antag: -51.6*; B2AR arrestin: -0.4%; PTHR1 ag: -21.6%; BRCA1 expr up: 6.7%; D3 ag: -3.5

How did O=C(/C=C/Sc1ccc(C(F)(F)F)cn1)c1ccccc1 do in these assays?
RGS4 inhibitor: -36.2%; D3 antag: -68.9*; B2AR arrestin: -0.6%; PTHR1 ag: -36.5%; BRCA1 expr up: -29.2%; D3 ag: -15.6

What do the screens show for `CC(C)Cn1c(SCc2nc3ccccc3c(=O)[nH]2)nc2ccccc2c1=O`?
RGS4 inhibitor: 11.1%; D3 antag: 14.1; B2AR arrestin: -0.4%; PTHR1 ag: inactive; BRCA1 expr up: -12.8%; D3 ag: 45.9*

How did Cc1ccc(-c2nnc(Sc3nc4ccccc4o3)c3ccccc23)cc1 do in these assays?
RGS4 inhibitor: -31.1%; D3 antag: inconclusive; B2AR arrestin: -0.3%; PTHR1 ag: inconclusive; BRCA1 expr up: -98.1%; D3 ag: -32.5

What do the screens show for `CCCCCCCn1ccc(O)c(CC(=O)OC)c1=O`?
RGS4 inhibitor: 31.2%; D3 antag: -15.1; B2AR arrestin: 0.1%; PTHR1 ag: 50.1µM*; BRCA1 expr up: 0.0%; D3 ag: -11.0

How did Cc1ccc(CCC(=O)Nc2ccc([N+](=O)[O-])cc2)o1 do in these assays?
RGS4 inhibitor: inconclusive; D3 antag: -18.8; B2AR arrestin: -0.5%; PTHR1 ag: -74.5%; BRCA1 expr up: 14.0%; D3 ag: -4.4

Results for CCN1CCN(C(=O)Cn2ncc3c4ccccc4n(Cc4ccccc4)c3c2=O)CC1 ?
RGS4 inhibitor: 12.0%; PTHR1 ag: inactive; D3 ag: 6.2

How did Cc1ccc(S(=O)(=O)Nc2cccnc2)cc1C do in these assays?
RGS4 inhibitor: 23.9%; D3 antag: 16.5; B2AR arrestin: 0.0%; PTHR1 ag: -36.1%; BRCA1 expr up: -6.6%; D3 ag: 8.6

How did Nc1nc(Cl)nc2c1ncn2[C@@H]1O[C@H](COP(=O)(O)OP(=O)(O)OP(=O)(O)O)[C@@H](O)[C@H]1O do in these assays?
RGS4 inhibitor: 0.532µM*

What do the screens show for `COC(=O)c1cccc(NC(=O)CCc2ccccc2)c1`?
RGS4 inhibitor: 20.9%; D3 antag: 0.0; B2AR arrestin: -1.0%; PTHR1 ag: -19.5%; BRCA1 expr up: 7.94µM*; D3 ag: -3.3

How did CCC(CC)C(=O)Nc1nnc(SCc2cc(=O)n3cccc(C)c3n2)s1 do in these assays?
RGS4 inhibitor: 20.9%; PTHR1 ag: -17.9%; D3 ag: 62.4*

What do the screens show for `Fc1ccc(CN2CCCN(Cc3nc(-c4ccc5c(c4)OCO5)no3)CC2)cc1`?
RGS4 inhibitor: 5.0%; D3 antag: 0.2; B2AR arrestin: -0.7%; PTHR1 ag: -4.6%; BRCA1 expr up: 3.4%; D3 ag: -5.3

How did Cc1ccc2[nH]c(=O)c(CN(CCCO)S(=O)(=O)c3cccc4nsnc34)cc2c1 do in these assays?
RGS4 inhibitor: 4.8%; D3 antag: -145.3*; B2AR arrestin: -1.0%; PTHR1 ag: -4.5%[57.5 µM]; BRCA1 expr up: -24.3%; D3 ag: 8.9

How did CCOc1ccccc1NC(=O)N1CCC(C(=O)c2ccc(F)cc2)CC1 do in these assays?
RGS4 inhibitor: -5.1%; D3 antag: -3.5; B2AR arrestin: -0.4%; PTHR1 ag: inactive; BRCA1 expr up: 1.8%; D3 ag: 1.6

Results for CCOC(=O)/C(C#N)=C1/SC(CC)C(=O)N1c1ccc(C)cc1 (stereo not given) ?
RGS4 inhibitor: -24.2%; D3 antag: -57.2*; B2AR arrestin: -0.1%; PTHR1 ag: -62.0%[57.5 µM]; BRCA1 expr up: -9.3%; D3 ag: 11.2

Results for CC(=O)N1CCN(CC(C)(C)NS(=O)(=O)c2ccccc2)CC1 ?
RGS4 inhibitor: 19.5%; D3 antag: -0.4; B2AR arrestin: 0.0%; PTHR1 ag: -6.7%; BRCA1 expr up: -19.8%; D3 ag: 5.1

Results for CNc1nc(-c2ccc(Cl)cc2)cs1 ?
RGS4 inhibitor: -21.5%; D3 antag: -6.6; B2AR arrestin: -1.2%; PTHR1 ag: -19.8%[57.5 µM]; BRCA1 expr up: inconclusive; D3 ag: -4.3

Results for CC1CN(C(=O)Nc2ccc(C(=O)NCc3cccc(F)c3)cc2)c2ccccc2S1 (stereo not given) ?
RGS4 inhibitor: 2.2%; PTHR1 ag: inactive; D3 ag: -5.9

What do the screens show for `CN1C(=O)/C(=C/C=C2\SCCN2C)N(C)C1=S`?
RGS4 inhibitor: -35.6%; D3 antag: -11.6; B2AR arrestin: -0.1%; PTHR1 ag: -10.9%; BRCA1 expr up: inconclusive; D3 ag: -2.8

How did CC(=O)c1ccc(N2CCN(C(=O)c3cc(-c4ccncc4)nc4ccc(Cl)cc34)CC2)cc1 do in these assays?
RGS4 inhibitor: -4.4%; D3 antag: 0.7; B2AR arrestin: -0.6%; PTHR1 ag: -91.7%; BRCA1 expr up: -0.1%; D3 ag: 34.3*

Results for CSc1cccc(NC(=S)N(CCCN2CCCC(C)C2)Cc2cccs2)c1 (stereo not given) ?
RGS4 inhibitor: -5.7%; D3 antag: -103.6*; B2AR arrestin: -0.2%; PTHR1 ag: inactive; BRCA1 expr up: -35.0%; D3 ag: -14.0

Results for O=C(O)CCC(=O)N1CCN(c2cccc(Cl)c2)CC1 ?
RGS4 inhibitor: -4.6%; D3 antag: -62.8*; B2AR arrestin: -0.1%; PTHR1 ag: inactive; BRCA1 expr up: -2.7%; D3 ag: -2.8

Results for CC(C)CC1COC(=O)N1 (stereo not given) ?
RGS4 inhibitor: -1.7%; D3 antag: -14.5; B2AR arrestin: -0.9%; PTHR1 ag: inactive; BRCA1 expr up: 26.9%; D3 ag: -2.1

Results for CC1CCN(CCCCOc2ccccc2Br)CC1 ?
RGS4 inhibitor: 8.8%; D3 antag: -54.1*; B2AR arrestin: 11.8%; PTHR1 ag: inactive; BRCA1 expr up: -25.3%; D3 ag: -19.3
